EPAC2 ag: agonists of human EPAC2 (RAPGEF4); Q8WZA2; actives 0.079% (n = 360,000); EPAC2 activation, biochemical qHTS; response scale: 100% = 6.5 mM cAMP response; Potency, µM (top dose mostly 154 µM), for inactives: top-dose activation, most hits filed as activators; AID 720711; note: nearly all actives have a fitted effect of over 50% in size
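qHTS, titration series. 100 nM EPAC2 / 250 nM Rap1B-BODIPY-GDP / 50 uM GDP; RT; ex 480/em 540 nm, 5-min reads to 30 min. Norm. to 6.5 mM cAMP = activation.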
EPAC2 antagonist: blocks human EPAC2 exchange factor | AID 720708 | EPAC2 GEF exchange of Rap1B-BODIPY-GDP, fluorescence | Potency, µM (titrated, usually from 114 µM), for the others: at the highest dose activity, negative = inhibition, most hits filed as inhibitors | Q8WZA2 | actives 0.18% (n = 360,000); note: % is set by controls: 0 for no effect and ±100 for the full control effect; nearly all actives have a fitted effect of over 45% in size
EPAC1 agonist: EPAC1 (human) agonism. AID 720707. Potency, µM (titrated, usually from 154 µM), without a hit: at the top dose activation, hits mostly activators. actives 0.073% (n = 360,000). O95398. EPAC1 agonist qHTS, biochemical assay; response scale: 100% = response to 6.5 mM cAMP; note: nearly all actives have a fitted effect of over 60% in size
Target sequence (O95398 whole entry, looked up): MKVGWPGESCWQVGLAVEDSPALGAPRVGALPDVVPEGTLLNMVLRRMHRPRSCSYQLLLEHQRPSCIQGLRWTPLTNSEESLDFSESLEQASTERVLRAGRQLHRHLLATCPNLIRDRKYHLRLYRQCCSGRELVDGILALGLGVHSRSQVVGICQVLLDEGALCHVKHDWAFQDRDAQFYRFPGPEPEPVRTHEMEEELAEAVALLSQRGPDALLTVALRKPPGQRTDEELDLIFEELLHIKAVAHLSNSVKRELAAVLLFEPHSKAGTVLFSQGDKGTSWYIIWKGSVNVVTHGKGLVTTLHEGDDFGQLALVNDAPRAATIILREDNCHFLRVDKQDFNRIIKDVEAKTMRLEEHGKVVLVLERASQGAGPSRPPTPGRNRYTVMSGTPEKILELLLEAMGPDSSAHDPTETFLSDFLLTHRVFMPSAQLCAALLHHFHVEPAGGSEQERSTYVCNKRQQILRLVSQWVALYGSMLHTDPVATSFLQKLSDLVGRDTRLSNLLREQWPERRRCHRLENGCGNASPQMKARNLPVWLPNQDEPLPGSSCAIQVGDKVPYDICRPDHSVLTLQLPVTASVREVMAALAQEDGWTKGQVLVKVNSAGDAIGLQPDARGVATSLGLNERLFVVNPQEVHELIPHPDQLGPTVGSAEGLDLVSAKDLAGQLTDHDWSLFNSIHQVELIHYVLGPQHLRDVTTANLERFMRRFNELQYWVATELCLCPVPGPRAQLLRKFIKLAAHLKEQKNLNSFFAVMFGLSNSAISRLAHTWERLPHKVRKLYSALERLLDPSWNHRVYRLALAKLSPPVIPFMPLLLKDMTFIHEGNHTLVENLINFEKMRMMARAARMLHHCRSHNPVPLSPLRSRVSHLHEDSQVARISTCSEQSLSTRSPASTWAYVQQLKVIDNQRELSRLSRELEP
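Multi-concentration qHTS readout: loss of Rap1B-bound BODIPY-GDP fluorescence driven by 100 nM EPAC1 with excess GDP (50 uM), monitored kinetically at room temperature; agonist response expressed relative to 6.5 mM cAMP.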
EPAC1 antagonist: EPAC1 (human) antagonism | O95398 | EPAC1 GEF assay, Rap1b-BODIPY-GDP exchange fluorescence | Potency, µM (top dose mostly 115 µM), without a hit: at the top dose activity change, negative = inhibition, actives largely listed as inhibitors | actives 0.14% (n = 360,000) | AID 720709;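 note: plate controls were vehicle for no effect and positive control for full effect; nearly all actives have a fitted effect of over 50% in size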
USP1-UAF1 inh: blocks the human USP1/UAF1 deubiquitinase complex | O94782 | recombinant USP1/UAF1, Ub-Rhodamine cleavage fluorescence | Potency, µM (titrated, usually from 57.1 µM), for the others: top-dose activity change, negative = inhibition, usual class: inhibitors | actives 0.23% (n = 390,000); note: % is set by controls: 0 for no effect and ±100 for the full control effect; nearly all actives have a fitted effect of over 60% in size
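High-throughput fluorogenic screen: 1nM USP1/UAF1 complex, Ub-Rho substrate 150nM final, 50mM HEPES pH 7.8 with 0.5mM EDTA, 0.1 mg/ml BSA, 1mM TCEP and 0.01% Tween-20.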
VDR inhibitor: vitamin D3 receptor (human) inhibition | VDR-SRC2-3 peptide fluorescence polarization, 2 h | actives 0.93% (n = 400,000) | P11473 | Potency, µM, without a hit: max response, negative = inhibition, hits mostly inhibitors | AID 504847; note: % is set by controls: 0 for no effect and ±100 for the full control effect
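Inhibition of the VDR/SRC2-3 peptide interaction is quantified by fluorescence polarization. Compounds (23 nl, pintool) incubate with the reagents for 2 hours at ambient room temperature.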
An asterisk follows results filed as active; ? = inconclusive; . = no result given; [ ] = dose if it differs, or a comment. The list is not random: actives were taken first. Their share in the collection is about 1.2%. Calls come from the whole dose curve; as a rule, active = well fitted curve in the direction sought with a large enough effect; inconclusive = small, poorly fitted or top-dose-only effect, or another doubt; inactive = no such curve, though single readings can be large; an effect the other way counts as inactive or inconclusive. Potency is the fitted concentration of half-maximal effect.

SMILES | EPAC2 ag | EPAC2 antagonist | EPAC1 agonist | EPAC1 antagonist | USP1-UAF1 inh | VDR inhibitor
Cc1c(N=C2C=CC(=O)c3ccccc32)c(=O)n(-c2ccccc2)n1C | 25% | -14% | 16% | ? | 32µM* | ?
O=S(=O)(Nc1ccccc1-c1ccccc1)c1ccccc1 | 17% | 50µM* | 12% | -19% | ? | -1%
CCC(C(=O)Nc1ccc(C)c(Cl)c1)n1c(=O)c(-c2ccccc2NC(C)=O)nc2ccccc21 (stereo unspecified) | . | . | . | . | 10% | 5%
COc1ccc(CN(Cc2ccccc2)C(=O)CN2CCN(C)CC2)cc1COc1ccc(NC(C)=O)cc1 | . | . | . | . | . | -9%
N#C/C(=C/c1ccc(N2CCCCCC2)o1)c1ccc(Cl)cc1 | 10% | 10% | 2% | 6% | ? | 22µM*
CCN(CC)c1ccc2c(c1)oc(=O)c1c(Cl)cc(=O)oc12 | 89µM* | 46% | -27% | 20% | 250% | ?
O=C(CSc1ccccc1)N1CCCC(Nc2ccccc2)C1 (stereo unspecified) | -4% | -6% | 3% | 0% | -29% | 20µM*
CCOC(=O)C1=C(C)OC(N)=C(C#N)C1c1c(C)nn(-c2ccccc2)c1Cl (stereo unspecified) | 2% | 20% | 4% | 11% | ? | 71µM*
COc1cc(NC(=O)c2cc3ccccc3o2)c(OC)cc1Br | 10µM* | 4% | 4% | -4% | -2% | 10%
CCC(Sc1nc2cc3c(cc2c(=O)n1CCCCCC(=O)NCc1ccc2c(c1)OCO2)OCO3)C(=O)NCCCOC (stereo unspecified) | . | . | . | . | -19% | 25%
CN1CCN(C2=C(Cl)C(=O)N(C3CCCCC3)C2=O)CC1 | 7% | 1% | -1% | 3% | -20% | 1%
COc1ccc(/C=C(\CC(=O)O)c2nc3ccccc3o2)cc1 | -2% | 0% | 4% | -4% | -1% | -3%
S=C(Nc1cccc(Cl)c1Cl)Nn1cnnc1 | 7% | 0% | -1% | -5% | -6% | 79µM*
O=C(O)CN1C(=O)/C(=C/c2ccsc2)SC1=S | 9% | 3% | 0% | -10% | -24% | -7%
COc1ccc(NC(=O)[C@@H]2[C@@H]3C(=O)N(C4CCCCC4)C(=O)[C@@H]3C3c4ccccc4C=CN32)cc1 (stereo partly specified) | -8% | -5% | 3% | -1% | 32µM* | -1%
COc1ccc(Cn2nnnc2C(c2ccc(N(C)C)cc2)N2CCC(C)CC2)cc1 (stereo unspecified) | -7% | -5% | -3% | -15% | -25% | -1%
COc1ccc(/C=C/c2cc(C(F)(F)F)[nH]c(=O)n2)cc1OC | 6% | -21% | 5% | -11% | -30% | ?
CCCc1nc(SCC(=O)c2ccc(F)cc2)c2ccccc2n1 | 19% | -22% | 2% | -11% | -10% | 89µM*
COc1ccc(OC)c(/C=C2\SC(=S)N(NS(=O)(=O)c3ccc(C)cc3)C2=O)c1 | 9% | ? | 9% | 56µM* | ? | ?
COc1ccc(C2C3C=CCC(c4cccc(/C=C/c5ccccc5)c4)C3C(=O)N2Cc2ccccc2)cc1Cl (stereo unspecified) | . | . | . | . | . | 10%
Cc1noc(C)c1-c1ccc2ncnc(N3CCOCC3)c2c1 | . | . | . | . | . | 50µM*
COc1ccc(CNC(=O)CSc2nc(-c3ccc(OC)c(OC)c3)cc(C(F)(F)F)n2)cc1 | . | . | . | . | -8% | 13%
COc1cccc(-c2coc3ccc(Br)cc3c2=O)c1 | . | . | . | . | . | 4%
O=C(O)CN1C(=O)/C(=C\c2cccc(OC(=O)c3ccco3)c2)SC1=S | 3% | ? | 4% | -8% | -10% | -21%
CCC(C)c1cc([N+](=O)[O-])cc([N+](=O)[O-])c1OC(C)=O (stereo unspecified) | . | . | . | . | . | -6%
SMILES | EPAC2 ag | EPAC2 antagonist | EPAC1 agonist | EPAC1 antagonist | USP1-UAF1 inh | VDR inhibitor
CC(C)=CCC[C@](C)(O)C1CC[C@]2(C)[C@@H]1CC[C@@H]1[C@@]3(C)CCC(=O)C(C)(C)[C@@H]3CC[C@]12C (stereo partly specified) | . | . | . | . | . | 3%
COc1ccc(C(=O)c2ccccc2)c2c(O)ccc(C(=O)c3ccccc3)c12 | 6.3µM* | 5% | -14% | -1% | -7% | 17%
CCCCNc1ccc2c3c(cccc13)C(=O)N(CCCC)C2=O | 100µM* | 183% | 79µM* | 250% | 25µM* | -5%
CC[C@H](C)/C=C/C1=CC2=C(Cl)C(=O)[C@@]3(C)OC(=O)C(C(=O)[C@H](C)[C@@H](C)O)=C3C2=CO1 | -14% | ? | -21% | 50µM* | ? | ?
COc1ccccc1/C=C1\SC(=S)N(CCC(=O)Nc2ccc(C(=O)O)c(O)c2)C1=O | 7% | -10% | 4% | 50µM* | -25% | ?
CCc1nnc(NC(=O)c2nc(S(=O)(=O)Cc3ccc(C)cc3)ncc2Cl)s1 | -14% | 4% | -10% | -25% | -15% | 22µM*
C=CCn1c(SCC#N)nc2ccc(Cl)cc2c1=O | . | . | . | . | . | -10%
CC[C@H](C)[C@H](NC(=O)[C@@H](NC(=O)[C@@H](NC(=O)[C@H](CCC(=O)O)NC(=O)[C@H](CCC(=O)O)NC(=O)[C@H](CCC(=O)O)NC(=O)[C@H](C)NC(=O)[C@@H](N)CC(C)C)C(C)C)C(C)C)C(=O)N[C@@H](CCCNC(=N)N)C(=O)N[C@@H](CO)C(=O)N[C@@H](C)C(=O)N[C@@H](CC(N)=O)C(=O)N[C@@H](Cc1ccccc1)C(=O)N[C@H](C(=O)N[C@@H](CC(=O)O)C(=O)N[C@@H](CC(N)=O)C(=O)O)[C@@H](C)O | . | . | . | . | . | 18%
Cc1nnc(NC(=O)c2nc(S(=O)(=O)Cc3ccccc3C)ncc2Cl)s1 | 5% | 3% | -7% | 20% | -23% | 35µM*
COc1cccc(-c2ccc(C#N)c(OC(=O)c3ccc(Cl)cc3)n2)c1 | 6.3µM* | 10% | 4% | 11% | 0% | 10%
COc1c(C2=CC(=O)N(C)C2=O)c2c(n1C)C(=O)c1ccccc1C2=O | . | . | . | . | . | 13µM*
COC(=O)c1c(NC(=O)/C=C/C(=O)O)sc(C)c1-c1ccc(C)c(C)c1 | -5% | -1% | -5% | -6% | -21% | 89µM*
Cc1nc(SCC(=O)c2ccc(F)cc2)n[nH]1 | 5% | 4%[57.1 µM] | -8% | 2% | -25% | 71µM*
CC(C)NC(=O)COC(=O)CNC(=O)C1CCCCC1 | . | . | . | . | . | -8%
Cc1c(N=Nc2ccc(O)cc2)c(=O)n(-c2ccccc2)n1C | 9% | 0% | 11% | 6% | -12% | -2%
CCOc1nc(OCC)nc(N2CCC(C)CC2)n1 | -4% | -3% | 1% | -5% | -9% | -3%
O=C(N[C@H](Cc1ccc(Cl)cc1)C(=O)O)OCC1c2ccccc2-c2ccccc21 | -13% | ? | -23% | 50µM* | -17% | -10%
Cc1ccc2[nH]c(=O)c(CN(CCO)Cc3nnnn3Cc3ccccc3)cc2c1 | . | . | . | . | . | -18%
CCCCNC(=O)CCn1c(=O)c2ccccc2n(Cc2ccccc2C#N)c1=O | . | . | . | . | -14% | 2%

Screens as filed in PubChem BioAssay.
